{"source": "the supplement of paper PMC10681739"}
{"target": "RUNX1 (UniProt Q01196)", "sequence (Q01196 whole entry)": "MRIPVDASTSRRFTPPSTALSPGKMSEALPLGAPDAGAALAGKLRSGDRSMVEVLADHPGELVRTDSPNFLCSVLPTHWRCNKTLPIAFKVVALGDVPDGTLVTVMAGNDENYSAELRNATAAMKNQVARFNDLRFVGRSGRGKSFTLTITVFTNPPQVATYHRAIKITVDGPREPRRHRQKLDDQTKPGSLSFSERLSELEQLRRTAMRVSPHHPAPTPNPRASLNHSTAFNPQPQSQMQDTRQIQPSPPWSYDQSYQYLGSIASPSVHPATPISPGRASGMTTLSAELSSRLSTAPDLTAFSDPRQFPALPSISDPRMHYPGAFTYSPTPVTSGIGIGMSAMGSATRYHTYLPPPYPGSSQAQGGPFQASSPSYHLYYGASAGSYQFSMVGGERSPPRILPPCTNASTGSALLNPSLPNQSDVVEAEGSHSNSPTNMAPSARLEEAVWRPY", "test": "RUNX1 binding intensity (PBM fluorescence), RUNX1 alone (arbitrary fluorescence units); higher = stronger binding", "conditions": "RUNX1 concentration 2 nM; ETS1 concentration 0 nM", "experimental": "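Cooperative gcPBM on 36-bp genomic probes with neighbouring ETS1 and RUNX1 sites. Recombinant human RUNX1 (2 nM) was incubated alone or with ETS1 (25 nM) and detected with anti-RUNX1 antibody plus Alexa488 secondary. Values are medians over 4 replicate spots; the RUNX1+ETS1 data were normalised to the RUNX1-only data. The probes sit in constant array flanks that are not printed.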"}
{"sequence": "TGATCAGCAAAAGGAAGTGGTTAACATGGCCCAGAA", "RUNX1 binding intensity": 825}
{"sequence": "AGTCAAACAGGATGTGGCTGGGGAGGCGGTTGTCAC", "RUNX1 binding intensity": 725}
{"sequence": "AGACTCCATCCGCCATGTTGGATGCCGCAGATTCGC", "RUNX1 binding intensity": 813}
{"sequence": "AAGACACCAACGCTCGGAAACCGCCAGACACCAACG", "RUNX1 binding intensity": 945}
{"sequence": "CTAGCCAGGAAGATAAAGAAGAAACCACCAAAGAGA", "RUNX1 binding intensity": 870}
{"sequence": "GACAGTTTTCCGGCCTAGTTTGCGGCTGCTCCTGCC", "RUNX1 binding intensity": 830}
{"sequence": "TACAGCTTCCTTCACCCCACTTGTGGCCTGGGTTAC", "RUNX1 binding intensity": 814}
{"sequence": "AGAGGCAGTTCCGGGGTGGGAACCGCGCGGAGCTTT", "RUNX1 binding intensity": 687}
{"sequence": "CAGTGTTCCGCGTCCGGGGGTTTGTGGGAGTTGCCT", "RUNX1 binding intensity": 989}
{"sequence": "CAGTTTATCCTGTGAGAGCCTTGTGGTTCCTACTAA", "RUNX1 binding intensity": 773}
{"sequence": "ACGTCAGCATCCGCCGGGCTCGCGGTAAGGTGTGAG", "RUNX1 binding intensity": 736}
{"target": "RUNX1 (UniProt Q01196)", "test": "TF binding intensity (PBM fluorescence), negative control probe (arbitrary fluorescence units); higher = stronger binding", "conditions": "not given", "experimental": "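gcPBM negative-control 36-bp genomic probes lacking TF binding sites. Each was incubated with recombinant human ETS1 or RUNX1 alone and detected by antibody fluorescence. Values are medians over replicate spots (4 spots for the ETS1-RUNX1 arrays, 3 for the ETS1-ETS1 array). The probes sit in constant array flanks that are not printed.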"}
{"sequence": "ACCCCATTTCAGTCATTTCCTGCTGCAACTAAGTCA (protein concentration 2 nM)", "TF binding intensity": 1070}
{"sequence": "ACAGCTGAATTCTCACTTCCTTCGTCTCTGAGCCTG (protein concentration 2 nM)", "TF binding intensity": 874}
{"sequence": "TCTCCGCGCATTTTATTTCCGGTTCTGAGGACGCCG (protein concentration 2 nM)", "TF binding intensity": 1040}
{"sequence": "GGGAGAGATGGGGCGCGGAAGGAACGAGGCGGGACG (protein concentration 2 nM)", "TF binding intensity": 1350}
{"sequence": "TCCCTGCTGGTCCTGGTTCCGGCACACCAGGCCCTC (protein concentration 2 nM)", "TF binding intensity": 864}
{"sequence": "GTCCAGGCAAGAAACAGGAAGTGTGTCATGCACAGA (protein concentration 2 nM)", "TF binding intensity": 870}
{"sequence": "CCCTGCAGCGCGTCCTTTCCGGCCCGCCCCATGCAC (protein concentration 2 nM)", "TF binding intensity": 922}
{"sequence": "TATCACTTCTGGCGAAGGAAATGGAAGAATCTATGG (protein concentration 2 nM)", "TF binding intensity": 1010}
{"sequence": "TCTGAAGGAGCCGGGCGGAAAGAAGCCGAGGCGCGC (protein concentration 2 nM)", "TF binding intensity": 798}
{"sequence": "ATGTGTGTGTTTTTCCTTCCGGTTGCTGTGAGGTGA (protein concentration 2 nM)", "TF binding intensity": 919}
{"sequence": "TCTGGACGATGCAGTTTTCCGGTATACGCGACGCTA (protein concentration 2 nM)", "TF binding intensity": 727}
{"sequence": "GGGTGCAGAAGCCAGCGGAAGCGGAGCGCTACAAGC (protein concentration 2 nM)", "TF binding intensity": 784}
{"sequence": "GCCTCACAAAAGAACAGGATGTTGTTGATTTGTCAC (protein concentration 2 nM)", "TF binding intensity": 828}
{"sequence": "TCGAACAGAATGGAACGGAACGGAACGGAGCGTAAC (protein concentration 2 nM)", "TF binding intensity": 1650}
{"sequence": "GTCCCGCCTTCTCCGCTTCCGCCACCTCCTACTTAG (protein concentration 2 nM)", "TF binding intensity": 1160}
{"sequence": "ACTACCCTCCGCCCTCTTCCGCCGCCGCCGCCGCCT (protein concentration 2 nM)", "TF binding intensity": 1200}
{"sequence": "GCACACAAGGCAGTGTTTCCGGGACAGAGGGTGGGC (protein concentration 2 nM)", "TF binding intensity": 937}
{"sequence": "TTGCCCGTCACTTGAGTTCCGCCTCCTCTGCTCCTC (protein concentration 2 nM)", "TF binding intensity": 922}
{"sequence": "GTGTTTTGCAGCGAAAGGAAATCTCGCTCTTCGGAA (protein concentration 2 nM)", "TF binding intensity": 882}
{"sequence": "CTCACACCCAGTCCCAGGAAGCGAGCCCCACGTCGC (protein concentration 2 nM)", "TF binding intensity": 894}
{"sequence": "ATTCCATTCCAATCCTTTCCGCTCGGCTAAATTCCT (protein concentration 2 nM)", "TF binding intensity": 1450}
{"sequence": "GGTGTCAAAGCCGAGCGGAAGCGGGGCTGGAATTGG (protein concentration 2 nM)", "TF binding intensity": 891}
{"sequence": "ACGCTGCGCATGCGCCGGAAGTTGCAGCCGTGAAGC (protein concentration 2 nM)", "TF binding intensity": 811}
{"sequence": "GACGAGCCCGGTGGCAGGAAGTGACAGTGAGAAACT (protein concentration 2 nM)", "TF binding intensity": 965}
{"sequence": "CTCCCTTGCTCACAACTTCCTCTTGCTGTCTGCTTC (protein concentration 2 nM)", "TF binding intensity": 1170}
{"sequence": "CGTCGCCCGGTCCCGGTTCCGGTCCGCGCTCCGGTC (protein concentration 2 nM)", "TF binding intensity": 910}
{"sequence": "AGGAGGAGATGGGACAGGAAGGAATAGATGGGAGCA (protein concentration 2 nM)", "TF binding intensity": 1720}
{"sequence": "ATTTCTGTGCAGTCACTTCCTCTTCTTAGGTCATAG (protein concentration 2 nM)", "TF binding intensity": 1010}
{"sequence": "TAACTCTTTGCTATCCTTCCGCTGAGCTTCATCTTC (protein concentration 2 nM)", "TF binding intensity": 963}
